The values that follow come from PubChem BioAssay AID598 (SRMLSC, 2007).

Hit rate of the full screen: of about 85,000 compounds, about 5,100 (6%) were called active.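 How the source made its calls: active means viability at or below 40%; inactive means viability above 40%.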 For the sample, actives were picked, then their nearest neighbours and some compounds at random.

The nature of the assay: proliferation blockers of H69AR lung cancer cells, primary screen, cell-based, human, 86K library (AID 598).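 Further: multidrug resistant small cell line overexpressing MRP-1 efflux transporter; 100% = mean luminescence of untreated control wells.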 The note with it: H69AR lung tumor viability, ATP luminescence, 72 h; at 10 µM; active compounds read low.
For the compound `COc1ccc(OC)c(NC(=O)CN2CCN(C(=O)c3ccco3)CC2)c1`, the viability is 73.5% (inactive). Then `Cc1ccc(C(=O)N2CCCC2)c(F)c1F`, with 87.4% (inactive); and `CCOC(=O)c1ccc(COC(=O)CCc2nc(-c3ccccc3)c(-c3ccccc3)o2)cc1`, with 71.5% (inactive); and `C=C(C)CNC(=S)/N=c1\scc(C)n1CC`, with 91.2% (inactive). Then `O=C(Nc1c(-c2ccccc2)nc2c(Br)cc(Br)cn12)c1ccco1`, with 29.5% (active); and `CCCCNC(=O)CSc1nnc(-c2ccco2)n1C`, with 81.6% (inactive); and `CC(C)CC(N=C1NC(C)(C)Cc2ccccc21)C(=O)O` (stereo unspecified), with 108% (inactive).

On to `CCn1c(Cc2cccs2)nnc1SCC(=O)c1ccc(C)cc1`, for which the viability was 84.1% (inactive). As for `COc1cccc(OCCOc2cccc(/C=N/n3cnnc3)c2)c1`, the figure is 84.3% (inactive); as for `Cc1cc(C)c2nc(N3CCCC3)c(C#N)cc2c1`, 91.6% (inactive). `COCCNC(=O)COc1ccc(C)c(C)c1`: the viability was 86% (inactive). As for `CCNc1nc(NC(C)C)nc(OCCOC(=O)c2ccccc2)n1`, the figure is 83.5% (inactive); as for `COc1ccc(-c2c3c(=O)n(C)c(=O)n(C)c3cn2-c2cccc(OC)c2)cc1`, 71.5% (inactive); as for `Cc1cccc(C)c1NC(=O)CCCSc1nnc(-c2ccco2)n1-c1ccccc1`, 34.3% (active). Consider `CCN1CCc2c(C#N)c(NCc3ccccc3)nc(NCCO)c2C1`, for which the viability is 62.2% (inactive). Then `COc1ccc(CN(C(=O)CSc2nnc(-c3ccc(OC)c(OC)c3)o2)c2ccc(F)cc2)cc1`, with 65.2% (inactive).

Consider `CC(=O)Oc1ccc(NC(=O)CCC2CCCCC2)c(C(=O)O)c1`, for which the viability was 101% (inactive).

Take `CCCn1c(=O)c2ccccc2n2c(SCC(=O)/C(C#N)=C(\C)N)nnc12`: the viability was 79.8% (inactive).

As for `CC(=O)Nc1nonc1-c1nc2ccccc2n1Cc1ccccn1`, the viability was 84.4% (inactive). On to `O=C(c1cccc(N2CCCC2=O)c1)N1CCOCC1`, for which the viability is 110% (inactive). As for `O=C(CSc1nc2cccnc2n1Cc1ccccc1)N1CCc2ccccc21`, the figure is 70.1% (inactive); as for `CCOc1ccc(N=C2NC(=O)S/C2=C\c2ccc(O)cc2)cc1`, 47.5% (inactive); as for `COc1ccc(C2=NOC(C(=O)NCc3ccco3)C2)cc1OC` (stereo unspecified), 28.7% (active). As for `Cc1cccc(N2CCN(S(=O)(=O)c3ccc4[nH]c(=O)c(=O)[nH]c4c3)CC2C)c1` (stereo unspecified), the figure is 98.9% (inactive); as for `O=C(Nc1ccccc1C(=O)NCCCn1ccnc1)c1ccc(Cl)cc1Cl`, 75.6% (inactive); as for `CN(Cc1nc2ccccc2c(=O)[nH]1)Cc1cc(=O)oc2ccc3ccccc3c12`, 91% (inactive). Then `CC1(C)CCc2nc(SCc3ccccc3)c(C#N)cc2C1`, with 81.4% (inactive); and `Cc1ccc(NC(=S)NC(NC(=O)Cc2cccc3ccccc23)C(Cl)(Cl)Cl)cc1` (stereo unspecified), with 0.99% (active). For `Cc1nnc(SCC(=O)N2CCc3ccccc3C2)s1`, the viability is 85.3% (inactive). Then `Cc1ccc(C2CC(=O)NC(SCC(=O)OCc3ccccc3)=C2C#N)o1` (stereo unspecified), with 24.4% (active).

For `Cc1ccccc1NC(=O)c1cnn(-c2ccccc2)c1NC(=O)c1ccco1`, the viability was 84.4% (inactive). As to `COc1cc2c(cc1OC)C(C(=O)NCc1ccco1)C1c3ccccc3CCN1C2=O` (stereo unspecified), the viability was 92.7% (inactive). Then `COc1cc2c(cc1OC)CN(C(=O)c1cc(=O)c3ccccc3o1)CC2`, with 18.1% (active); and `N=c1c2c3c(sc2ncn1CCCN1CCOCC1)CCCCC3`, with 71% (inactive); and `CCCNC(=O)N1CCN(C(=O)NCCC)CC1`, with 104% (inactive).

Turning to `CCOC(=O)c1sc(=S)n(-c2cccc(OC)c2)c1N`, the viability is 97.3% (inactive).

On to `N#C/C(=C\c1ccccc1)c1n[nH]c(Cn2cncn2)n1`, for which the viability is 96.8% (inactive).

For `O=C(Nc1ccccc1)Nc1ccccc1C(=O)NCc1ccco1`, the viability is 99.2% (inactive). On to `c1coc(-c2nc3nc4ccccc4n3nc2-c2ccco2)c1`, for which the viability is 82.6% (inactive).

`Oc1ccc(-c2onc3ccc(Cl)cc23)cc1`: the viability was 98.2% (inactive).

For `COc1ccc(-c2nnc(SC(C)C#N)o2)cc1` (stereo unspecified), the viability was 86.7% (inactive). As for `COc1ccc(C(=O)Nc2ccc(S(=O)(=O)NC(C)C)cc2)cc1`, the figure is 97.9% (inactive); as for `O=C(NCc1ccc(Cl)c(Cl)c1)c1cccnc1`, 94.2% (inactive); as for `COCCOC(=O)C1=C(C)N=c2s/c(=C\c3cccs3)c(=O)n2C1c1cccs1` (stereo unspecified), 80.7% (inactive). Consider `COc1ccc(-c2nnc(SC(=O)N3c4ccccc4Sc4ccccc43)o2)cc1`, for which the viability was 4.55% (active). As for `Cc1ccc(N(Cc2ccc(C(=O)Nc3ccccc3C(=O)NCc3ccco3)cc2)S(C)(=O)=O)cc1C`, the figure is 79.5% (inactive).

Turning to `CCc1nnc(NC(=O)CSc2nc3ccccc3c(=O)n2CCCOC)s1`, the viability was 64.5% (inactive). As for `C=C(C)CSc1nnc(-c2ccc(C)cc2)n1N`, the figure is 99.4% (inactive). As to `Nc1c(-c2ccc(F)cc2)cnn1C1CCS(=O)(=O)C1` (stereo unspecified), the viability was 98% (inactive). Consider `CCOC(=O)C(=O)Nc1nc(-c2ccccc2)c(CC)s1`, for which the viability is 103% (inactive).

In the case of `O=C(Cc1ccccc1)Nc1c(C(=O)N2CCCCCC2)cnn1-c1ccccc1`, the viability was 96.5% (inactive). As to `Cc1ccc(Cn2ccc(NC(=O)c3cc(C(C)C)on3)n2)cc1`, the viability was 95% (inactive). As for `OC(CN1C2=NCCCN2c2ccccc21)c1ccc(Br)cc1` (stereo unspecified), the figure is 86.5% (inactive).

In the case of `Cn1c(Cn2nnc3ccccc32)nnc1SCC(=O)c1ccccc1F`, the viability is 79.3% (inactive). Then `CCCCC(C(=O)OCC(=O)c1ccc(OC)cc1)N1C(=O)c2ccccc2C1=O` (stereo unspecified), with 95% (inactive). As for `COc1cccc2sc(Nc3nc(C)c(C(C)=O)s3)nc12`, the figure is 32.5% (active).

In the case of `O=C(O)CSc1nccn1-c1cccc(Cl)c1`, the viability is 88.9% (inactive). As for `Cc1nc2c(c(=O)n1Cc1ccco1)c1nc3ccccc3nc1n2Cc1ccccc1`, the figure is 11.2% (active); as for `O=C(Cc1ccc(-n2c(=O)[nH]c3ccccc3c2=O)cc1)N1CCN(c2cccc(Cl)c2)CC1`, 89.4% (inactive).

`O=C1CCCC2=C1C(c1cccs1)n1nc(SCc3ccccc3)nc1N2` (stereo unspecified): the viability is 28.9% (active). Then `CCc1ccccc1NC(=O)CN(C)S(=O)(=O)c1ccc2c(c1)c(=O)n(C)c(=O)n2C`, with 88.5% (inactive).

In general, viability refers to a read-out of living cells in per cent, often relative to untreated cells.
